Structures can show the parent of a compound that is named as a salt.
What follows are compounds tested on hN + hpA co-culture (H1 iNGN2 human neurons + human primary astrocytes) (assay: presynaptic density (SYNAPSIN1 puncta per MAP2 neurite area), Z-score vs DMSO controls; higher = more presynaptic puncta (synapse-promoting)). Details: 3 µM; 72 h.
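Note: immunostained co-cultures imaged by high-content microscopy, Z-score per plate against mean and SD of 0.1% DMSO wells, compounds added on differentiation day 18, analysed day 21.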

SMILES | presynaptic density (Z-score)
C=CCNC1=C2C[C@@H](C)C[C@H](OC)[C@H](O)[C@@H](C)/C=C(\C)[C@H](OC(N)=O)[C@@H](OC)/C=C\C=C(/C)C(=O)NC(=CC1=O)C2=O [17-AAG (Tanespimycin)] | 0.868
Cc1cc(C(C)(C)C)c(O)c(C)c1CC1=NCCN1 [Oxymetazoline HCl] | -0.235
CC(C)(C)c1nc(-c2cccc(NS(=O)(=O)c3c(F)cccc3F)c2F)c(-c2ccnc(N)n2)s1 | 0.941
CN1CCC[C@@H]1CCO[C@](C)(c1ccccc1)c1ccc(Cl)cc1 [Clemastine] | -0.781
CN1CCN(c2nc(C3=C(c4c[nH]c5ccccc45)C(=O)NC3=O)c3ccccc3n2)CC1 [AEB071 (Sotrastaurin)] | -0.719
O=c1oc2cc(O)ccc2s1 | -0.113
O=C1[C@H](Cc2ccc(O)cc2)N2C(=O)CCN(C(=O)NCc3ccccc3)[C@H]2CN1Cc1cccc2ccccc12 | -0.969
CCc1cccc2c3c([nH]c12)C(CC)(CC(=O)O)OCC3 (stereo not drawn) [Etodolac] | -1.87
CC(C)C[C@H](NC(=O)CNC(=O)c1cc(Cl)ccc1Cl)B(O)O | -3.07
CC(C)(C)c1cc(/C=C(\C#N)C(N)=S)cc(C(C)(C)C)c1O [Tyrphostin AG 879] | -0.121
O=c1cc(-c2cccc3c2Sc2ccccc2S3)oc(N2CCOCC2)c1 | -0.963
COc1cc2c(Nc3ccc(NC(=O)c4ccccc4)cc3)ncnc2cc1OCCCN1CCOCC1 | -1.71
CN(C)CCCCC(=O)Nc1ccc(NC(=S)NC(=O)c2ccc(C(C)(C)C)cc2)cc1 [Tenovin-6] | -0.671

Source: the supplement of paper PMC10121225
